# RMI-FANCM inh: disruptors of RMI1/RMI2 association with MM2 peptide – biochemical, fluorescence polarization, human, primary screen; RMI core complex (RMI1/RMI2) binding to FANCM MM2 peptide, human; RMI core complex with F-MM2 peptide; stronger effect = lower value; FP signal (polarization) at 33 µM; 70,000 tested, 0.58% active; AID 1159607, 2016; in the data active means FP signal below about 40
# An asterisk follows results filed as active; ! = repeats disagree. Shown is part of a subset that was picked to be rich in hits.
SMILES,RMI-FANCM inh
Cc1nc2ccccc2nc1C,53
CCOC(=O)Cn1c(=NC(=O)c2ccccc2Br)sc2cccc(F)c21,63
O=C(CSc1nnc2nnc3ccccc3n12)N1CCOCC1,17*
O=C(O)C1=CC(=C(c2ccc(O)c(C(=O)O)c2)c2ccc(O)c(C(=O)O)c2)C=CC1=O,-9*
NS(=O)(=O)c1ccc(NC(NC(=O)c2ccco2)C(=O)c2ccc(Cl)cc2)cc1 (stereo unspecified),64
Cc1cc(S(=O)(=O)NCC(c2cccn2C)N2CCc3ccccc3C2)ccc1F (stereo unspecified),68
Cc1cc(NS(=O)(=O)c2ccc(NC(=O)CCN3C(=O)c4ccccc4C3=O)cc2)nc(C)n1,60
O=c1[nH]nc(C(F)(F)F)n2cccc12,57
COc1cc(C(=O)Nc2ccccc2N2CCCCC2)cc(OC)c1OC,58
NS(=O)(=O)c1ccc(NC(=S)Nc2ccc(F)cc2)cc1,68
C=CCN1C(=O)/C(=C/c2ccco2)SC1=NS(=O)(=O)c1ccc(Cl)s1,77
Cc1cc(C)n(CCN(C(=O)c2ccco2)c2nc3c(F)cc(F)cc3s2)n1,93
COc1cc(CSc2nc(CC(=O)Nc3nccs3)cs2)cc(OC)c1,58
N#Cc1ccc2nc(C(O)C(O)c3nc4ccc(C#N)cc4[nH]3)[nH]c2c1 (stereo unspecified),29*
N#C/C(=C\c1ccc(C#N)cc1)c1nc2ccccc2s1,71
Fc1ccc(-c2noc(-c3ccc4c(c3)CCO4)n2)cc1,59
CCCc1c2c(cc3c(=O)cc(C(=O)OCC)oc13)CCCC2,32*
CCN(Cc1ccccc1)C(=O)CCN1C(=O)/C(=C\c2ccco2)SC1=S,22*
O=[N+]([O-])c1ccc(Sc2ccccc2)c(Cl)c1,53
O=C(Nc1ccc(Br)cc1)c1cnc2n(c1=O)CCS2,60
COc1ccc(-c2csc3c(=O)n(Cc4ccccc4F)cnc23)cc1,66
O=[N+]([O-])c1ccccc1-c1ccc(-c2nnc(-c3ccco3)o2)o1,25*
CN1CCc2c(sc3nc(NC(=O)c4ccc(OC(F)(F)F)cc4)sc(=O)c23)C1,60
CC12CCC(C(=O)Oc3ccc4ccccc4c3)(CC1=O)C2(C)C (stereo unspecified),57
C/C(=N\NC(=O)CCCC(=O)O)c1c(-c2ccccc2)c2cc(Cl)ccc2[nH]c1=O,60
SMILES,RMI-FANCM inh
Cc1c(-c2ccc(Br)cc2)c(=O)oc2ccc(OC(=O)c3ccco3)cc12,62
O=C(N/N=C\c1cc(Cl)cc(Cl)c1O)c1ccncc1,15
N#Cc1c(-c2ccc3c(c2)OCO3)cc(-c2ccccc2O)[nH]c1=O,76
Cc1ccc(S(=O)(=O)N2CCCCC2CC(=O)Nc2nc3c(C)cccc3s2)cc1 (stereo unspecified),79
Cc1ccc(N=C2NC(=O)/C(=C/c3cccnc3)S2)cc1,64
NC(=O)c1ccc[n+](CC(=O)c2ccc3c(c2)Cc2ccccc2-3)c1,71
Cc1ccc(C2CC(c3cccs3)=NN2C(=O)CSc2nc(=O)n3ccc(C)cc3n2)cc1 (stereo unspecified),88
O=C(NCCCN1CCOC(c2ccccc2)C1)C(=O)NCc1ccc(F)cc1 (stereo unspecified),72
COCCCN1C(=O)/C(=C/N2CCN(c3ccccc3)CC2)SC1=S,98
COc1ccc(-c2c(C#N)c(N)nc3c2CN(C)CC3)c(OC)c1OC,-4*
Cc1cc(-c2ccccn2)c(-c2cc(Cl)cc(Cl)c2)[nH]1,32*
COc1ccc2nc(-c3ccc(Cl)c(NC(=O)c4ccccc4C)c3)cn2n1,33*
CCOC(=O)N1CCN(C(c2ccncc2)c2c(C)[nH]c3ccccc23)CC1 (stereo unspecified),58
CCC(=O)Nc1nc2cc3c(cc2s1)OCCO3,73
CC(C)(C)NC(=O)/C=C/c1cc([N+](=O)[O-])ccc1Sc1ccc(C(F)(F)F)cn1,59
NNC(=O)C1C(C(=O)NN)C1c1ccccc1 (stereo unspecified),58
CS(=O)(=O)N1CCCC(C(=O)Nc2nnc(-c3cccs3)o2)C1 (stereo unspecified),66
Nc1ccc(O)c(C(=O)O)c1,55
O=[N+]([O-])c1ccc(SCCOS(=O)(=O)c2cccc(C(F)(F)F)c2)c2nonc12,46
N/C(=N/OC(=O)CCOc1ccc(F)cc1)c1ccc([N+](=O)[O-])o1,56
COC(=O)c1ccc(NC(=O)CCCn2nc(-c3ccc(C)cc3)ccc2=O)cc1,76
CC1(C)C2CC[C@]3(C)C(C(=O)C=C4[C@H]5C[C@@](C)(C(=O)O)CC[C@]5(C)CC[C@]43C)[C@@]2(C)CC[C@@H]1O (stereo partly specified),53
Cc1nc(-n2nc(-c3ccco3)cc2NC(=O)c2ccco2)[nH]c(=O)c1C,46
COc1ccc2nc(-c3ccc(OC)c(NC(=O)c4ccccc4C)c3)cn2n1,73
N#Cc1c(SCC(=O)Nc2ccccc2)nc2c(c1-c1ccc(OCc3ccccc3)cc1)CCCC2,57
SMILES,RMI-FANCM inh
COCc1ccc(C(=O)Nc2cc(C)nc3ccc(Br)cc23)o1,63
CCN1CCC[C@H]1CNC(=O)c1cc(S(N)(=O)=O)ccc1OC,22*!
Fc1ccc(-c2csc(N/N=C\c3ccccc3)n2)cc1,56
COCCN1CCCc2ccc(NS(=O)(=O)c3cc(Cl)ccc3C)cc21,64
O=C(Nc1cccc(C(F)(F)F)c1)OCCSc1ccc([N+](=O)[O-])c2nonc12,7*
CCOC(=O)Nc1cccc(N2CCCC2=O)c1,65
CN(c1ccc2c(c1)OCO2)S(=O)(=O)c1ccsc1-c1nc(-c2cccc(F)c2)no1,69
COc1ccccc1/C=N\Nc1nc(-c2ccccc2)c2cc(Cl)ccc2n1,63
O=C(CC1CCCCN1S(=O)(=O)c1ccc(F)cc1)Nc1ccc(F)c(Cl)c1 (stereo unspecified),74
O=S(=O)(NCCN1CCN(c2ccc(F)cc2)CC1)c1cccs1,65
c1ccc(CSc2nsc(=NC(=Nc3ccccc3)c3ccccc3)n2-c2ccccc2)cc1,62
Cc1cc(=O)oc2cc(O)c(O)cc12,10*
CC(C)c1ccc(NC(=O)CCc2csc(NS(=O)(=O)c3ccc(F)cc3)n2)cc1,66
CCOC(=O)C1CCN(C(=O)C2(c3cccs3)CCCC2)CC1,61
CSc1ncc(C#N)c2nc(-c3ccc(N(C)C)cc3)nn12,-1*
Cc1cccc(CN2CCN(C(c3ccccc3)c3ccc(Cl)cc3)CC2)c1 (stereo unspecified),66
COCCN1CCCc2ccc(NC(=O)c3cc(C)cc(C)c3)cc21,65
COc1cccc2cc(C(=O)Nc3nnc(-c4cc(C)nn4C)o3)oc12,67
NNc1nc2cc3c(cc2s1)OCCO3,-6*
CCOC(=O)c1ccc(NC(=O)c2ccc(NS(=O)(=O)c3cccc4cccnc34)cc2)cc1,60
CC1(C)CC2C1CCC1(C)OC2(C)CCC1O (stereo unspecified),-8*
CC(=O)NC(=O)/C(C#N)=C/N1CCN(c2ccccc2)CC1,53
COc1ccc(N=Nc2cc(C)c3cc(C(C)C)ccc(C)c2-3)cc1,-11*
CN(C)C(CNC(=O)c1cccs1)c1cccc2ccccc12 (stereo unspecified),50
CC(C)CCNC(=O)C(=O)Nc1ccc(F)c(Cl)c1,54
CCOC(=O)c1sc(NC(=O)c2ccno2)c(C(=O)OCC)c1C,120
NC(=O)C1Cc2ccccc2N1C(=O)c1cccs1 (stereo unspecified),53
CCOC(=O)C(=O)Nc1c(C)nc2ccc(C)cn2c1=O,55
CC(C)(C)c1ccc(-n2c(=O)[nH]c3c(C(N)=O)nc(-c4ccc(Cl)cc4Cl)nc32)cc1,92
N#CCCN1CCN(C2=NC(=O)/C(=C\c3ccc(-c4cccc(C(F)(F)F)c4)o3)S2)CC1,85
